PLK1 PBD inh: qHTS for Inhibitors of PLK1-PDB (polo-like kinase 1 - polo-box domain): Primary Screen; Plk1 PBD binding of FITC phosphopeptide, fluorescence polarization; Potency, µM, inactives show max response, negative = inhibition, actives largely listed as inhibitors; actives 2.8% (n = 360,000); AID 720504, 2013; Serine/threonine-protein kinase PLK1 (Homo sapiens), P53350; note: series mostly up to about 57 µM; % is set by controls: 0 for no effect and ±100 for the full control effect; nearly all actives have a fitted effect of over 65% in size
BAZ2B block: qHTS Assay for Inhibitors of BAZ2B; AID 504333, 2011; Potency, µM (doses to about 114 µM), inactives show at the top dose activity change, negative = inhibition, most hits filed as inhibitors; actives 4.4% (n = 360,000); Bromodomain adjacent to zinc finger domain protein 2B (Homo sapiens), Q9UIF8; AlphaScreen BAZ2B-H3K14Ac peptide displacement; note: % is set by controls: 0 for no effect and ±100 for the full control effect; nearly all actives have a fitted effect of over 60% in size
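AlphaScreen displacement of biotin-H3(5-23)K14Ac peptide (50 nM final) from BAZ2B (50 nM final) in PBS pH 7.4, 0.01% Tween-20; complex preformed 30 min RT, then compounds (top 110 uM) 30 min RT, beads 20 min dark.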
G9a inh: qHTS Assay for Inhibitors of Histone Lysine Methyltransferase G9a; Histone-lysine N-methyltransferase EHMT2 (Homo sapiens), Q96KQ7; G9a H3K9 monomethylation, AlphaScreen, 2 h; Potency, µM (top dose mostly 102 µM), inactives show top-dose activity, negative = inhibition, hits mostly inhibitors; actives 8.8% (n = 350,000); note: % is set by controls: 0 for no effect and ±100 for the full control effect; nearly all actives have a fitted effect of over 75% in size
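Chemiluminescent proximity detection of H3K9 monomethylation, read after 10 min bead incubation in the dark. Reaction: 20 nM G9a, 500 nM biotin-H3K9 peptide, 20 uM SAM cofactor, 2 h, room temperature, following 15 min enzyme-compound preincubation.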
HP1b chromo inh: HTS for Inhibitors of HP1-beta Chromodomain Interactions with Methylated Histone Tails; AlphaScreen HP1-beta / biotin-H3K9me3 peptide binding; actives 0.56% (n = 390,000); Chromobox protein homolog 1 (Homo sapiens), P83916; Potency, µM (highest dose often 114 µM), for the others: at the top dose activity change, negative = inhibition, most hits filed as inhibitors; note: nearly all actives have a fitted effect of over 70% in size
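AlphaScreen: HP1-beta (50 nM) preformed 30 min with biotin-H3(1-18)K9me3 peptide (50 nM) in PBS pH 7.4, 0.01% Tween-20. Compound added for 30 min at RT, then streptavidin donor/nickel chelate acceptor beads (10 ug/mL) for 30 min.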
VDR inhibitor: Inhibitors of the vitamin D receptor (VDR): qHTS. Vitamin D3 receptor (Homo sapiens), P11473. VDR-SRC2-3 peptide fluorescence polarization, 2 h. Potency, µM, inactives show max response, negative = inhibition, hits mostly inhibitors. actives 0.93% (n = 400,000); note: % is set by controls: 0 for no effect and ±100 for the full control effect
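Compounds are added to VDR with labelled SRC2-3 coactivator peptide and held 2 h at room temperature. Inhibition of the VDR–peptide interaction is then read as a change in fluorescence polarization.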
JMJD2A Tudor inh: qHTS Assay for Inhibitors of JMJD2A-Tudor Domain; AlphaScreen JMJD2A-Tudor / H3K4me3 peptide binding; Potency, µM (series often up to 114 µM), for the others: at the top dose activity change, negative = inhibition, hits mostly inhibitors; actives 4.4% (n = 390,000); note: % is set by controls: 0 for no effect and ±100 for the full control effect; nearly all actives have a fitted effect of over 50% in size
Target sequence (O75164 whole entry, looked up, the tested form may be a part): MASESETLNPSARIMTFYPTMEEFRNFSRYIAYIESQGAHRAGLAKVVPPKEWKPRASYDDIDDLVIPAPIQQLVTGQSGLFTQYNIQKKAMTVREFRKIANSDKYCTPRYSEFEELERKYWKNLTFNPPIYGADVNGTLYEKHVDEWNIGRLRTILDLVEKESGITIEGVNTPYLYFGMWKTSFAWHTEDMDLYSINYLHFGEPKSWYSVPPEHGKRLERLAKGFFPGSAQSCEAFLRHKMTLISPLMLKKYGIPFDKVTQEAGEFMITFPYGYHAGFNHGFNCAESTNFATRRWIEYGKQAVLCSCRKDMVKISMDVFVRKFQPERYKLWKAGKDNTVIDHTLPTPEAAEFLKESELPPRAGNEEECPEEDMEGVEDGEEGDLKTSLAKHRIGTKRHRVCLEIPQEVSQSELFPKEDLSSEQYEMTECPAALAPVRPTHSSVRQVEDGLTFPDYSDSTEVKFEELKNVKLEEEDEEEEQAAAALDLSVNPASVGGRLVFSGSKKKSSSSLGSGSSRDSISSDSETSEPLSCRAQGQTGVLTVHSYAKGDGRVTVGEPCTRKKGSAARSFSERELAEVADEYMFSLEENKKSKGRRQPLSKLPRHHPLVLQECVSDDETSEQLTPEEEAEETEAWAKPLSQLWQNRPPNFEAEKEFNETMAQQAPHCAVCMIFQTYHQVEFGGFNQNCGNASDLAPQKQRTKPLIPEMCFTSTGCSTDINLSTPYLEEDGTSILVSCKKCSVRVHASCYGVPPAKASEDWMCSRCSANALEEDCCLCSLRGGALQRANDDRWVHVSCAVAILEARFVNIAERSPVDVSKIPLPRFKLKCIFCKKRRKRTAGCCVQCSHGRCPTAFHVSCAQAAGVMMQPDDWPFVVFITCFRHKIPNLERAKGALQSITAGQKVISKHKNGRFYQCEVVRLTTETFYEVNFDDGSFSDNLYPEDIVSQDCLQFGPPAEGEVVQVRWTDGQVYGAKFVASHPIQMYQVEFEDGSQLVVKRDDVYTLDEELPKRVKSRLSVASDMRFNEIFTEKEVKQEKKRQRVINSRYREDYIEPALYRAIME
* hit, by the source's call; [ ] = another dose, or the depositor's remark. A selection: hits, their analogues and other compounds. The true share with any hit is near 11%. Calls come from the whole dose curve; as a rule, active = well fitted curve in the direction sought with a large enough effect; inconclusive = small, poorly fitted or top-dose-only effect, or another doubt; inactive = no such curve, though single readings can be large; an effect the other way counts as inactive or inconclusive. Potency is the fitted concentration of half-maximal effect.

For Cc1ccc(C)c(OC2=NS(=O)(=O)c3ccccc32)c1 the results were PLK1 PBD inh 11.9µM*, BAZ2B block -2.0%, HP1b chromo inh 4.0%, VDR inhibitor -16.8% and JMJD2A Tudor inh -19.0%.
Screening Cn1c(=O)c2ncn(CC(=O)NCCOCc3ccccc3Cl)c2n(C)c1=O returned PLK1 PBD inh -10.0%, BAZ2B block 4.2%, G9a inh -6.8%, HP1b chromo inh 19.0%, VDR inhibitor inconclusive and JMJD2A Tudor inh -19.9%.
CCc1ccc2[nH]c(C)c(CN3CCCCCC3)c(=O)c2c1 was read as PLK1 PBD inh -7.8%, BAZ2B block -12.1%, G9a inh 13.8%, HP1b chromo inh 20.9%, VDR inhibitor -11.7% and JMJD2A Tudor inh -17.4%.
`O=C1/C(=C/c2ccco2)SC(=S)N1C1CCS(=O)(=O)C1` (stereo not drawn) gave PLK1 PBD inh -13.7%, BAZ2B block 50.1µM*, G9a inh 44.7µM*, HP1b chromo inh -14.8%, VDR inhibitor -5.1% and JMJD2A Tudor inh inconclusive.
O=C(CSc1oc(-c2ccccc2)nc1S(=O)(=O)c1ccc(F)cc1)NCC1CCCO1 (stereo not drawn) was read as PLK1 PBD inh -3.3%, BAZ2B block 7.1%, G9a inh inconclusive, HP1b chromo inh 28.1%, VDR inhibitor 1.9% and JMJD2A Tudor inh -20.7%.
For O=C(NNS(=O)(=O)c1ccc(F)cc1)c1ccccc1 the results were PLK1 PBD inh -10.6%, BAZ2B block 3.4%, HP1b chromo inh 6.1%, VDR inhibitor -9.2% and JMJD2A Tudor inh 14.1µM*.
`O=S(=O)(Nc1ccc(N2CCCCC2)cc1)c1ccccc1F` gave PLK1 PBD inh -8.4%, BAZ2B block 50.1µM*, G9a inh 39.8µM*, HP1b chromo inh inconclusive, VDR inhibitor 2.0% and JMJD2A Tudor inh inconclusive.
O=C(NC1CC(=O)N(c2cccc(F)c2)C1)C(c1ccccc1)c1ccccc1 (stereo not drawn) was read as BAZ2B block 3.3%, G9a inh 1.2%[59 µM], HP1b chromo inh 37.1%, VDR inhibitor 7.3% and JMJD2A Tudor inh 1.0%.
Screening COCCCNC(=O)C1CCN(Cc2cc3ccccc3n2Cc2cccc(Cl)c2)CC1 returned BAZ2B block -25.6%, G9a inh inconclusive, HP1b chromo inh -2.6%, VDR inhibitor -2.9% and JMJD2A Tudor inh inconclusive.
For CCCCC(=O)NC(=S)NNC(=O)CCc1ccccc1 the results were PLK1 PBD inh inconclusive, BAZ2B block 4.6%, G9a inh 31.6µM*, HP1b chromo inh 38.0%, VDR inhibitor inconclusive and JMJD2A Tudor inh 2.0%.
For COc1ccc(/C=C/C(=O)NC(=S)Nc2ccc(S(=O)(=O)Nc3cc(C)on3)cc2)cc1 the results were PLK1 PBD inh inconclusive, BAZ2B block -25.5%, G9a inh 39.8µM*, HP1b chromo inh -7.0%, VDR inhibitor -16.6% and JMJD2A Tudor inh -27.8%.
O=C(Nc1nc(-c2ccccc2)ns1)c1ccncc1 was read as PLK1 PBD inh 8.44µM*, BAZ2B block 2.9%, HP1b chromo inh 19.4%, VDR inhibitor inconclusive and JMJD2A Tudor inh -18.4%[11.4 µM].
COc1ccc(C(=O)/C=C/c2cccc(OCc3ccccc3)c2)cc1CSCC(=O)O was read as PLK1 PBD inh 21.2µM*, BAZ2B block 44.7µM*, HP1b chromo inh -31.2%, VDR inhibitor 12.6µM* and JMJD2A Tudor inh 50.1µM*.
Screening CCCc1n[nH]c(=S)n1Cc1ccco1 returned PLK1 PBD inh -21.0%, BAZ2B block 5.7%, G9a inh inconclusive, HP1b chromo inh 30.4%, VDR inhibitor 3.5% and JMJD2A Tudor inh 5.01µM*.
Screening Cc1ccc(S(=O)(=O)/N=C2/NC(=O)/C(=C/c3ccncc3)S2)cc1 returned BAZ2B block -10.8% and G9a inh inconclusive.
COc1ccccc1NC(=O)CSc1nnc(C2CCCCC2)n1-c1ccccc1 was read as PLK1 PBD inh 0.0%, BAZ2B block -19.8%, G9a inh -0.4%[12.7 µM], HP1b chromo inh 15.3%, VDR inhibitor -11.4% and JMJD2A Tudor inh -9.2%.
CCC(=O)Nc1sc(Cc2ccccc2)c(C)c1C(N)=O was read as PLK1 PBD inh 26.7µM*, BAZ2B block inconclusive, HP1b chromo inh -20.3%, VDR inhibitor -9.0% and JMJD2A Tudor inh inconclusive.
Screening CC(NC(=O)C12CC3CC(C)(CC(C)(C3)C1)C2)c1ccncc1 (stereo not drawn) returned PLK1 PBD inh -8.0%, BAZ2B block -31.4%, G9a inh 8.8%, HP1b chromo inh 51.5%, VDR inhibitor -18.6% and JMJD2A Tudor inh -3.4%.
`CCN1CCN(S(=O)(=O)c2ccc(Cl)c(C(=O)N(CC)Cc3ccccc3)c2)CC1` gave PLK1 PBD inh 2.3%, BAZ2B block -28.8%, G9a inh 14.1µM*, HP1b chromo inh 11.3%, VDR inhibitor -9.8% and JMJD2A Tudor inh -20.7%.
`CC(=O)N1CCc2cc(S(=O)(=O)NC(CC(C)C)C(=O)Nc3ccc(C(C)C)cc3)ccc21` (stereo not drawn) gave G9a inh -6.6%[59 µM], HP1b chromo inh 27.0%, VDR inhibitor -7.8% and JMJD2A Tudor inh -12.0%.
For Cc1oc(-c2ccc(Cl)cc2)nc1CS(=O)CC(=O)N1CCN(c2cccc(C(F)(F)F)c2)CC1 (stereo not drawn) the results were BAZ2B block -4.8%, G9a inh inconclusive, HP1b chromo inh 0.1%, VDR inhibitor 14.0% and JMJD2A Tudor inh inconclusive.
Screening Cn1c(-c2ccccc2)cnc1NCc1ccccc1O returned BAZ2B block 50.1µM*, G9a inh 10µM*, HP1b chromo inh inconclusive, VDR inhibitor -17.5% and JMJD2A Tudor inh 28.2µM*.
Screening COc1cccc(CN2CC(C(=O)NCc3cnn(C)c3)CCC2=O)c1 (stereo not drawn) returned PLK1 PBD inh -2.7%, BAZ2B block -7.2%, G9a inh inconclusive, HP1b chromo inh 26.4%, VDR inhibitor 5.9% and JMJD2A Tudor inh -2.1%.
Cc1cc(C(=O)OCC(=O)Nc2sc3c(c2C#N)CCC(C)C3)c2ccccc2n1 (stereo not drawn) was read as PLK1 PBD inh inconclusive, BAZ2B block -38.1%, G9a inh 44.7µM*, HP1b chromo inh -1.9%, VDR inhibitor -0.1% and JMJD2A Tudor inh -33.9%.

High-throughput results from PubChem BioAssay.
